# These entries were drawn from the full list.
# nsP2pro primary: Primary qHTS for inhibitors of NSP2Pro chikungunya virus (CHIKV) | Polyprotein P1234 (Chikungunya virus (strain S27-African prototype)), Q8JUX6 | AID 1964107, 2024 | FRET peptide cleavage, nsP2pro, fluorescence 1 h | 1.1% of 31,000 active | Potency, µM (titrated, usually from 24.9 µM), for inactives: top-dose activity change, negative = inhibition, most hits filed as inhibitors; also: nearly all actives have a fitted effect of over 60% in size
#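 FRET cleavage of 2.5 uM peptide 2 by 150 nM CHIKV protease domain at pH 8.0 (Tris, Tween 20). Compounds at 7 concentrations (up to 25 uM) preincubated 15 min. Fluorescence read after 1 h at room temperature.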
# CHIKV nsP2 cell: Secondary cell base assay for inhibitors of NSP2Pro Chikungunya virus (CHIKV). cell-based CHIKV nsP2 protease reporter assay. shares compounds with nsP2pro primary. Potency, µM (doses to about 51.1 µM), without a hit: at the top dose activity change, negative = inhibition, actives largely listed as inhibitors. 10% of 450 active; also: nearly all actives have a fitted effect of over 70% in size
# Target sequence (Q8JUX6 220-798 limits assumed): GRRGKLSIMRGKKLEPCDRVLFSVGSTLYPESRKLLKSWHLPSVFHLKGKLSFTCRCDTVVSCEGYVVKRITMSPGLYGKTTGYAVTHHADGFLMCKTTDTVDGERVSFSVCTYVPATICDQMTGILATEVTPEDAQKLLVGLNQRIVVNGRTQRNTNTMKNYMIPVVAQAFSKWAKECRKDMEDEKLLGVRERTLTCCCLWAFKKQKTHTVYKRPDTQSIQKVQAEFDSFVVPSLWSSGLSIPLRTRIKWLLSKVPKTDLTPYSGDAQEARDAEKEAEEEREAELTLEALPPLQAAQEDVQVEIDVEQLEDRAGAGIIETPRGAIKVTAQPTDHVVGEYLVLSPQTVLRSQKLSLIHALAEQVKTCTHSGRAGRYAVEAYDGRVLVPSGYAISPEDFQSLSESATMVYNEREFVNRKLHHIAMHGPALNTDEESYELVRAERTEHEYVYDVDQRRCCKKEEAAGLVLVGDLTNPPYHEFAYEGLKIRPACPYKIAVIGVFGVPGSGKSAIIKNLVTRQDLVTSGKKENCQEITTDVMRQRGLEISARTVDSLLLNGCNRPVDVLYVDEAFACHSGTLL
# NSP2 full ctr: Selectivity profile for inhibitors of NSP2Pro chikungunya virus (CHIKV): Full length NSP2 enzyme counterscreen (CHIKV-NSP2); shares compounds with nsP2pro primary; Full-length CHIKV NSP2 protease enzymatic counterscreen; Potency, µM (series often up to 50.7 µM), inactives show top-dose activity change, negative = inhibition, most hits filed as inhibitors; 39% of 410 active; AID 1964101, 2024; also: nearly all actives have a fitted effect of over 65% in size
# Furin counter: Selectivity profile for inhibitors of NSP2Pro chikungunya virus (CHIKV): Human furin counterscreen | shares compounds with nsP2pro primary | Recombinant human furin enzymatic counterscreen, fluorogenic substrate | Potency, µM (doses to about 50.6 µM), inactives show at the top dose activity change, negative = inhibition, usual class: inhibitors | 6% of 410 active
# nsP2 NS23 pep: Selectivity profile for inhibitors of NSP2Pro chikungunya virus (CHIKV): Endogenous NS2/3 peptide Counterscreen | shares compounds with nsP2pro primary | Purified CHIKV nsP2 protease, endogenous NS2/3 peptide cleavage | Potency, µM (titrated, usually from 51 µM), inactives show at the highest dose activity change, negative = inhibition, hits mostly inhibitors | 34% of 410 active; also: nearly all actives have a fitted effect of over 55% in size
# Papain cs: Selectivity profile for inhibitors of NSP2Pro chikungunya virus (CHIKV): Papain Counterscreen; 5% of 410 active; Potency, µM (series often up to 51 µM), for inactives: top-dose activity change, negative = inhibition, actives largely listed as inhibitors; shares compounds with nsP2pro primary; purified papain protease activity, enzymatic inhibition
# nsP2pro conf qHTS: Confirmatory qHTS for inhibitors of NSP2Pro chikungunya virus (CHIKV) | 43% of 410 active | shares compounds with nsP2pro primary | Potency, µM (doses to about 25.5 µM), inactives show top-dose activity change, negative = inhibition, actives largely listed as inhibitors | CHIKV nsP2 protease enzymatic activity, qHTS; also: nearly all actives have a fitted effect of over 75% in size
# HCV NS3 counter: Selectivity profile for inhibitors of NSP2Pro chikungunya virus (CHIKV): NS34A-HCV Counterscreen | shares compounds with nsP2pro primary | HCV NS3/4A protease biochemical counterscreen | Potency, µM (series often up to 50.9 µM), actives largely listed as inhibitors | 20% of 410 active | AID 1964106, 2024; also: nearly all actives have a fitted effect of over 55% in size
# Active calls of the source: *; i = inactive; u = inconclusive; [ ] = another dose, or the depositor's remark. Calls follow the shape of the full dose curve. % is scaled to controls: 0 for no effect and ±100 for the full control effect; potency is read from the fitted curve at half-maximal effect.
SMILES,nsP2pro primary,others
CSCCC(C=O)NC(=O)C(CC(C)C)NC(=O)C(CC(C)C)NC(C)=O (configuration not stated),-22%,
O=C(O)CC[C@@H](O)C(=O)O,-15%,
CCCS(=O)(=O)NC1CC(N(C)c2ncnc3[nH]ccc23)C1 (configuration not stated),-6%,
Oc1cccc2cc(N3CCCC3)cnc12,-27%,
Cn1c(=O)oc2ccc(C(=O)N[C@H](C3CCNCC3)C3CC(O)C3)cc21 (some centres not stated),-5%,
O=C1Nc2ccccc2/C1=C\c1ccc(O)c(Cl)c1,i,
O=S(=O)(O)c1ccccc1,-1%,
O=C(c1ccc2ncccc2c1)N1CCOC(c2ccc(Cl)c(Cl)c2)C1 (configuration not stated),3%,
O=C(Nc1ccccc1)c1cnc(N2CCCCC2)c2ccccc12,13%,
Cc1ccccc1CSc1ncc(Cl)c(C(=O)NCc2ccccc2)n1,67%,
Oc1cc(O)c2c(c1)O[C@H](c1ccc(O)c(O)c1)[C@H](O)C2,0%,
O=C(/C=C/c1ccc(O)cc1)O[C@H]1[C@H](OC2CCCCC2O)O[C@H](CO)[C@@H](O)[C@@H]1O (some centres not stated),41%[10 µM],
CC(C)(C)NC(=O)[C@@H]1C[C@@H]2CCCC[C@H]2CN1C[C@@H](O)[C@H](Cc1ccccc1)NC(=O)[C@H](CC(N)=O)NC(=O)c1ccc2ccccc2n1,-9%,
c1ccc(-c2[nH]nc3ncc(-c4cn[nH]c4)nc23)cc1,i,
O=C(N[C@H](CO)[C@H](O)c1ccc([N+](=O)[O-])cc1)C(Cl)Cl,-5%,
O=C(O)c1ccc(-c2ccc3ncnc(NCC4CCCO4)c3c2)o1 (configuration not stated),4%,
CC(=O)OC1CC(O)C(C)(C)C2CC(OC(C)=O)C3(C)C(CCC4(C)C(c5ccoc5)C(=O)C5OC543)C12C (configuration not stated),-27%[10 µM],
COc1ccc(-c2noc(-c3cccnc3NCc3ccco3)n2)cc1,u,CHIKV nsP2 cell=-4%
O=C(NCc1nnc2n1C(C(=O)N1CCCC1)CC2)Nc1cccnc1 (configuration not stated),-20%,
O=C(c1ccc2c(c1)ncn2-c1cccc(Cl)c1)N1CCCCC1,-14%,
COc1ccc(NC(=O)c2nc(S(=O)(=O)Cc3ccc(C)cc3)ncc2Cl)cc1,-30%,
CCOc1ccccc1CN1CCC2(CCN(C(=O)Cc3ccccn3)CC2)Oc2ccccc21,-4%,
Cc1cc(C)nc(NC(=S)N2CCN(c3cc(Cl)c(Cl)cc3Cl)CC2)c1,1%,
Cc1noc(C2CC3(CCN(C(=O)CCc4c[nH]c5ccccc45)CC3)CN2C)n1 (configuration not stated),-8%,
CCOc1ccc(S(=O)(=O)N2CCN(c3ccc(Cl)c(Cl)c3)CC2)c2ccccc12,-22%,
Cc1cc(C)cc(C(=O)Nc2cc(C(F)(F)F)ccc2N2CCN(c3ccccc3)CC2)c1,-17%,

# Screening results as filed in PubChem.
